“And” between values parts separate entries of the source, which are not always exact repeats. Equal entries are not always repeated. The source made the active and inactive calls.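 The calls were made as follows, unless noted: active = inhibition at or above 50% relative to wild type and mutant plate controls; inactive = inhibition below 50%.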

Experiment [1] can be described thus: inhibitors of TNFa-induced NFkB p65 translocation, primary screen, imaging, HUVEC, MLSMR starter and 10KST1 sets (AID 438;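 active = inhibition above 20% together with a positive visual image hit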;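 also: compound added about 3h40 before a 20 min TNFalpha stimulation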;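 as to inhibition: signal is the nuclear over cytoplasmic p65 intensity ratio per well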). The note with it: HUVEC TNFa-induced p65 nuclear translocation; cell count: measured here: nuclei count (cytotoxicity indicator), at 2.08 µM; inhibition: at 2 µM, stronger effect = higher value, 0% TNFa-plus-vehicle, 100% no-TNFa wells.
Experiment [2] in a line: inhibitors of mutant huntingtin aggregation, primary screen, imaging, exon1htt(103Q)mCFP cells, high-content imaging (AID 483;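 active = visual image review flags a hit and inhibition of aggregation exceeds 20%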;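 also: compound exposure lasted 3 days before fixation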;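 as to nuclei count: percent of the per-plate median nuclei count of sample wells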). The note with it: exon1htt(103Q)mCFP cell line, aggregate imaging, at 2 µM; inhibition of aggregation: stronger effect = higher value; nuclei count: measured here: cell count, toxicity.
Experiment [3] is described as follows: inhibitors of E-selectin induction by TNFa, primary screen, imaging, HUVEC, immunofluorescence, MLSMR starter and 10KST1 sets (AID 487;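 active = visually confirmed hit in the image check and inhibition above 20%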;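 as to inhibition: signal is fraction of cell area covered by stained E-selectin grains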;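 as to nuclei count: 100% = median nuclei count of all wells on the same plate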). The note with it: HUVEC TNFalpha-induced E-selectin immunofluorescence imaging, at 2 µM; inhibition: stronger effect = higher value; nuclei count: measured here: cell number, toxicity.
Experiment [4] in a line: DUSP6 inhibitors restoring Erk phosphorylation by chemical complementation, primary imaging in DUSP6-transfected HeLa (AID 609;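 active = compounds giving at least 50% inhibition in the cell-based MKP-3 phosphatase rescue imaging test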;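 as to inhibition: phospho-Erk level distribution per well compared with pooled transfected vehicle control wells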). The note with it: HeLa MKP-3 transfected, phospho-Erk imaging KS statistic, at 10 µM, cells stimulated with TPA for 15 min.
Experiment [5] deals with Dual specificity protein phosphatase 6 (Homo sapiens) (UniProt Q16828). Described as above. The note with it: HeLa MKP-3 transfected, phospho-Erk imaging KS statistic; at 10 µM; stronger effect = higher value; cells stimulated with TPA for 15 min.
Sequence of Dual specificity protein phosphatase 6 (Homo sapiens) (Q16828 whole entry, looked up): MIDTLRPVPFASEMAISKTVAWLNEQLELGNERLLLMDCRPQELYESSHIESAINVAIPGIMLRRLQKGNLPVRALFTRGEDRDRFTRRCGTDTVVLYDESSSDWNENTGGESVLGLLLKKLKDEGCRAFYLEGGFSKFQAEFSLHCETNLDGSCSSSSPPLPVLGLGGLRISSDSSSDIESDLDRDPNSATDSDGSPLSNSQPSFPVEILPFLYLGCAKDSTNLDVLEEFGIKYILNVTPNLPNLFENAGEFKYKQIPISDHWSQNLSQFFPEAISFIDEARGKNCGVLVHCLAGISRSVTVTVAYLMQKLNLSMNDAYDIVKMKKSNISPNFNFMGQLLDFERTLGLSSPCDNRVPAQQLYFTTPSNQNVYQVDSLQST
The target in experiment [6] is Voltage-gated potassium channel subunit beta-2 (Rattus norvegicus) (UniProt P62483). The experiment in a line: KvBeta enzyme negative modulators, primary screen, biochemical, NADPH fluorescence (AID 622;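 active = fluorescence slope higher than the sample average by over 3 SD, cut at about -0.22 in these data, passing the limit was not always enough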;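 also: slope of raw intensity against log time taken from 70 to 1610 s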). The following applies: recombinant KvBeta, 4-cyanobenzaldehyde reduction, at 10 µM, stronger effect = higher value.
Sequence of Voltage-gated potassium channel subunit beta-2 (Rattus norvegicus) (P62483 whole entry, looked up): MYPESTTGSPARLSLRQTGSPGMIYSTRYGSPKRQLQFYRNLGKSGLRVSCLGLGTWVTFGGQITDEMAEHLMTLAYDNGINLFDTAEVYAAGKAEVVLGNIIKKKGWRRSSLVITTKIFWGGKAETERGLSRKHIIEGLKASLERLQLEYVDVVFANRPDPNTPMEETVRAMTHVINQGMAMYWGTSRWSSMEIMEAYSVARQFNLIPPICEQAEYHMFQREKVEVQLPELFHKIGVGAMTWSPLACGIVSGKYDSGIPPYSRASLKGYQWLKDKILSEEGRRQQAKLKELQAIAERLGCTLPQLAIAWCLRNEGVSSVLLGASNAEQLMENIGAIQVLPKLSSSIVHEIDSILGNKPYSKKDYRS
For experiment [7] the target is unchanged. The experiment in a line: KvBeta positive modulators, primary screen, biochemical, NADPH fluorescence (AID 623;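 active = NADPH fluorescence slope more negative than the mean of all samples by about 3 SD, 99.7% confidence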;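 also: fluorescence intensity change per second fitted from 20 to 320 s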). The note with it: Recombinant KvBeta, NADPH fluorescence decrease slope, 10 min; at 10 µM; stronger effect = lower value.
Experiment [8] deals with Muscarinic acetylcholine receptor M4 (Homo sapiens) (UniProt P08173). The experiment in a line: compounds altering M4/GIRK thallium flux, either direction, primary screen, M4 allosteric agonist project, cell-based, HEK293 M4/GIRK, BTC-AM (AID 625;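 active = fluorescence slope after compound addition differing from the mean of all tested samples at 99.7% confidence, mostly higher but some lower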;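 also: thallium influx through GIRK channels coupled to M4 in HEK293 cells with BTC-AM dye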). The note with it: at 10 µM, actives lie on both sides.
Sequence of Muscarinic acetylcholine receptor M4 (Homo sapiens) (P08173 whole entry, looked up): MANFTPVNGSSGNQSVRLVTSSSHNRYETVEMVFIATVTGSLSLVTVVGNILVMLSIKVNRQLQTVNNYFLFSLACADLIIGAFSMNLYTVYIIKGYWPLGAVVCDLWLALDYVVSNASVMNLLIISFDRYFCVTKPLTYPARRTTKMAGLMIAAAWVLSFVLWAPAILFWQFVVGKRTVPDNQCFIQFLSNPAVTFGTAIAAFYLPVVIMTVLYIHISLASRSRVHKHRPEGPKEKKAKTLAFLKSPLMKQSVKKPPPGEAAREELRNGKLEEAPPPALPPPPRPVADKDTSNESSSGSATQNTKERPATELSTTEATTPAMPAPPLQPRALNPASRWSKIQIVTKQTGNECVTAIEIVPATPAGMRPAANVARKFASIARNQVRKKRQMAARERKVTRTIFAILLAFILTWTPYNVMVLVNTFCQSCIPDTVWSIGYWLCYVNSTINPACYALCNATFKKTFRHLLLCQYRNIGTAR
A short description of experiment [9]: inhibitors of larval lipid processing in zebrafish, primary screen, whole organism, PED6 fluorescence, gall bladder and intestine (AID 686;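 active = a full or partial loss of lipid-probe fluorescence in the fish gall bladder, intestine or both, judged by eye; inactive = no fluorescence loss, or compound toxic to the fish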;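 also: larvae 5 to 7 days old with five fish per well; signal comes from phospholipase A2 cleavage of quenched PED6 carried via bile; overnight exposure to compound and PED6 before scoring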). The note with it: Zebrafish larvae PED6 lipid processing, fluorescence scoring; screened at 20 µM (by protocol).
Experiment [10] can be described thus: inhibitors of Chlamydomonas gravitaxis, primary screen, whole organism, Chlamydomonas reinhardtii, WT vs cilia-less mutant, absorbance, 96-well (AID 463189).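 Also: 0% = wild type cc124 cells in DMSO and 100% = ciliumless bld1 mutant cells.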 The note with it: OD600 absorbance, 2 days, at 10 µM, stronger effect = higher value.
The nature of experiment [11]: inhibitors of Sendai virus-induced IRF3 signaling, primary screen, TLR/RLR signaling modifier project, cell-based, Sendai virus stimulus, luciferase, 10K MLSCN set (AID 602276;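 active = inhibition at or above 50% at 10 µM; inactive = inhibition below 50%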;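 also: firefly luciferase from ISG56 promoter only with Renilla not read in this screen; 0% = Sendai virus plus DMSO and 100% = medium plus DMSO without virus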). The note with it: HEK293 RL24 IRF3 luciferase reporter, at 10 µM, stronger effect = higher value.
Experiment [12] is described as follows: inhibitors of poly I:C-induced TLR3 signaling, primary screen, cell-based, poly I:C stimulus, luciferase, 10K MLSCN set (AID 602277;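 active = inhibition of the reporter signal at or above 50%; inactive = inhibition below 50%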). The note with it: HEK293-TLR3 RL24 IRF3 luciferase reporter, at 10 µM, stronger effect = higher value.
In experiment [13] the target is Alpha-2C adrenergic receptor (Homo sapiens) (UniProt P18825). The experiment can be described thus: modulators of alpha2C/GIRK thallium flux, primary screen, cell-based, HEK293 alpha2C/GIRK1/2 (AID 624;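 active = fluorescence slope after compound addition differing from the mean of all screened samples at 99.7% confidence, in either direction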;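 also: slope of fluorescence ratio to pre-addition baseline per second over 15 to 24 s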). The following applies: thallium flux BTC fluorescence, at 10 µM, actives lie on both sides.
Sequence of Alpha-2C adrenergic receptor (Homo sapiens) (P18825 whole entry, looked up): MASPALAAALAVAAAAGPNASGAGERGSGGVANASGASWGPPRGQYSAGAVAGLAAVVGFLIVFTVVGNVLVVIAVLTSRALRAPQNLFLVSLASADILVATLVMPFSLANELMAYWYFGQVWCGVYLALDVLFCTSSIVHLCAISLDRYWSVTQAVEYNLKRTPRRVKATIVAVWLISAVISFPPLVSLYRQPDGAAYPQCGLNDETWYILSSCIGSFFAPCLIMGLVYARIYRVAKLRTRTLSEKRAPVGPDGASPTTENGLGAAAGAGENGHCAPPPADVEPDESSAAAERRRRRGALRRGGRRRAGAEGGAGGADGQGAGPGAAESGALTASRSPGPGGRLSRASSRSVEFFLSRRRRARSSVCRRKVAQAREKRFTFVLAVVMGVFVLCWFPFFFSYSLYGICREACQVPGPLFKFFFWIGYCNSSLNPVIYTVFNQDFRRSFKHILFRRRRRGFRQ
Setting [14] is: measured here: cell density z-score.
Setting [15] is: measured here: nuclear c-Myc green intensity z-score.
Where [16] appears, read: measured here: nuclear pErk red intensity z-score, stronger effect = higher value.

As for `Cc1cc(O)c(C(C)C)cc1N=C1CSC(=O)N1`, in [1], the cell count worked out at 428. The inhibition in experiment [1] was -5.3% (inactive); in experiment [3], -9% (inactive); in experiment [5], 12.8% (inactive); in [10] it was -20% (inactive); in experiment [11], 13% (inactive); in experiment [12], 19.6% (inactive). The inhibition of aggregation in [2] was 10.4% (inactive). For the same compound, the nuclei count in experiment [2] came out at 60.9%; in experiment [3], 98.6%. Moreover, the z-score in experiment [4] (setting [14]) is 0.698; in experiment [4] (setting [15]) it was -0.53; in experiment [4] (setting [16]) it was 0.0977. Besides, the results for the fluorescence slope in experiment [6] and in [8] were -0.483 (inactive) and 0.00491 (inactive), respectively. Moreover, in experiment [7], the NADPH fluorescence slope was -5.3e-05 (inactive). In addition, the outcome in [9] was inactive.

Consider `COc1ccc(OC)c(C2C(C#N)=C(N)Oc3cc(C)[nH]c(=O)c32)c1` (stereo not given), for which the cell count in [1] amounted to 544. Further, the inhibition in [1] is -31.7% (inactive); in experiment [3], -48.5% (inactive); in [5], -7.86% (inactive); in [10], 15.7% (inactive); in [11] it was 13.1% (inactive); in experiment [12] it was -12.4% (inactive). For the same compound, the inhibition of aggregation in [2] is 19.9% (inactive). The nuclei count in experiment [2] stood at 88.9%; in experiment [3], 122%. For the same compound, the z-score in experiment [4] (setting [14]) is -0.908; in experiment [4] (setting [15]) it was -1.31; in [4] (setting [16]), -0.529. Besides, in experiment [6], the fluorescence slope is -0.536 (inactive). For the same compound, the NADPH fluorescence slope in experiment [7] was -5e-05 (inactive). Also, the slope in experiment [13] is 0.00618 (inactive). Further, the result in experiment [9] was inactive.

With `CC1(C)Cc2c(sc3c2C2=NCCN2C=N3)CS1`, in experiment [1], the cell count was 632. In addition, the inhibition in experiment [1] was -2.6% (inactive); in [3] it was -26.4% (inactive); in [5], 11.3% (inactive); in experiment [10] it was -8.31% (inactive); in experiment [11] it was 0.61% (inactive); in [12], 4.84% (inactive). Also, in [2], the inhibition of aggregation was -1.3% (inactive). Moreover, the nuclei count in experiment [2] turned out to be 109%; in [3], 138%. Also, the z-score in [4] (setting [14]) was 1.38; in experiment [4] (setting [15]) it was 0.227; in experiment [4] (setting [16]), -1.08. In addition, the fluorescence slope in experiment [6] was -0.487 (inactive). Moreover, the NADPH fluorescence slope in experiment [7] was -0.000119 (inactive). The slope in experiment [13] is 0.00445 (inactive). For the same compound, the compound was classed as inactive in experiment [9].

Turning to `CN(C)c1nc(N(C)C)nc(N(C)C)n1`, the cell count in [1] amounted to 680. Also, the inhibition in [1] was -4.1% (inactive); in experiment [3] it was -118% (inactive); in experiment [5] it was 11.3% (inactive); in experiment [10] it was 4.91% (inactive) and -7.01% (inactive); in experiment [11] it was 14.2% (inactive); in experiment [12], 32.5% (inactive). For the same compound, the inhibition of aggregation in [2] is 1.6% (inactive). The results for the nuclei count in [2] and in [3] were 109% and 129%, respectively. For the same compound, the z-score was 1.31 in experiment [4] (setting [14]), -0.357 in [4] (setting [15]) and -1.49 in experiment [4] (setting [16]). In addition, the fluorescence slope in experiment [6] was -0.459 (inactive). For the same compound, the NADPH fluorescence slope in [7] was 2.8e-05 (inactive). In addition, in experiment [13], the slope was 0.0048 (inactive). In addition, the outcome in experiment [9] was inactive.

Regarding `N[C@@H](Cc1ccc(O)c(I)c1)C(=O)O`, the cell count in experiment [1] stood at 525. In addition, the inhibition in experiment [1] was 0.1% (inactive); in experiment [3] it was -11.6% (inactive); in experiment [5], -4.44% (inactive); in [10], 0.129% (inactive) and -19.2% (inactive); in experiment [11], 9.28% (inactive); in [12], 24.3% (inactive). Besides, in experiment [2], the inhibition of aggregation is 1.7% (inactive). Besides, the nuclei count in experiment [2] is 92.3%; in experiment [3], 110%. For the same compound, the values for the z-score in experiment [4] (setting [14]), in experiment [4] (setting [15]) and in [4] (setting [16]) were -0.528, -0.732 and -0.19, respectively. Further, the fluorescence slope in experiment [6] was -0.463 (inactive). Also, the NADPH fluorescence slope in [7] is 3e-05 (inactive). Besides, in [13], the slope was 0.00503 (inactive). Also, in experiment [9], the result was inactive.

Source of the values: PubChem BioAssay.
